Screening results deposited in PubChem BioAssay by Broad Institute.
DUX4 txn inh: blocks DUX4-driven transcriptional activation | 293T-iDUX4 ZSCAN4-Gaussia luciferase reporter, 24 h; stronger effect = lower value | activity change, negative = inhibition, % (no concentration beside the values) | hit rate 0.8% among 37,000;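 active = mean inhibition of at least 10% in the main channel, exceeding the control channel by a set limit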;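 also: 0% = median of neutral control wells and -100% = median of positive control wells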
Numbers without * were called inactive; ! = not confirmed by another sample. The full list was thinned out, with hits kept by preference.

SMILES | DUX4 txn inh
O=S(=O)(c1ccccc1)N1C[C@@H]2N[C@H](C1)C2c1ccc(-c2cccnc2)cc1 (stereo partly drawn) | -13*!
C[C@@H]1CN([C@H](C)CO)C(=O)c2c(c3ccccc3n2C)-c2ccccc2CO[C@H]1CN(C)S(=O)(=O)c1ccc(F)cc1 | -29*
COc1ccc(C#Cc2ccc3c(c2)[C@@H]2[C@@H](CCN2C(=O)c2ccccc2F)[C@H](CO)N3C)cc1 | 4
O=C(CN1CCOCC1)N1C[C@@H]2N[C@H](C1)C2c1ccc(-c2ccccc2)cc1 (stereo partly drawn) | 11
CO[C@@H]1CN(C)C(=O)c2cc(NC(=O)NC(C)C)ccc2OC[C@H](C)N(CCC(F)(F)F)C[C@@H]1C | -2
CC(C)C#Cc1ccc([C@H]2[C@@H](CO)N3CCCCN(C(=O)c4ccc(F)cc4)C[C@H]23)cc1 | -40*
OC[C@H]1[C@@H](c2ccccc2)C2(CN(Cc3nccs3)C2)N1Cc1ccncc1 | 8
COCC(=O)N1C[C@@H]2[C@H](c3ccccc31)[C@H](CO)N2Cc1ccc(OC)cc1 | 1
OC[C@@H]1[C@H](c2ccc(-c3cccc(F)c3)cc2)[C@H]2CN(CCC(F)(F)F)CCCCN12 | -47*
CCNC(=O)[C@H]1[C@H](CO)[C@H]2Cn3c(ccc(-c4cccc(F)c4)c3=O)[C@@H]1N2C(=O)c1cnccn1 | 2
O=C(Nc1cccc(F)c1)N1CCCCN2[C@H](CO)[C@H](c3ccc(-c4ccncc4)cc3)[C@@H]2C1 | 1
COc1ccc2c3c([nH]c2c1)[C@H](CO)N(Cc1ccccc1F)CC31CN(C)C1 | -6
COc1ccc(NC(=O)Nc2ccc3c(c2)[C@H]2C[C@@H](CC(=O)N[C@@H](C)c4ccccc4)O[C@H](CO)[C@H]2O3)cc1 | 1
CN1C(=O)c2cc(NC(=O)c3cccs3)ccc2OC[C@@H]2O[C@@H](CC(=O)NCC(F)(F)F)CC[C@@H]21 | 6
CN1c2ccc(-c3ccccc3F)cc2[C@@H]2[C@@H](CCN2C(=O)c2ccccn2)[C@H]1CO | 4
C[C@@H]1CN([C@@H](C)CO)C(=O)c2c(c3ccccc3n2C)-c2ccccc2CO[C@@H]1CN(C)S(=O)(=O)c1cccc(C#N)c1 | -24*
CC(=O)N(C)C[C@@H]1Oc2cc(-c3ccc(C)cc3)ccc2S(=O)(=O)N([C@H](C)CO)C[C@@H]1C | 3
C[C@@H]1C(=O)N[C@H](c2ccc(F)cc2)CC=CC[C@H](C)Oc2ccccc2C(=O)N1C (mixture of isomers) | -1
CCNC(=O)C[C@H]1CC[C@@H]2[C@H](COC[C@H](O)CN2Cc2ccncc2)O1 | 11
COc1ccc2c3c([nH]c2c1)[C@H](CO)N(Cc1ccncc1)CC31CN(C(=O)Cc2ccncc2)C1 | 12
CCCN(C)C[C@@H]1OCCCC[C@H](C)Oc2ccc(N(C)C)cc2C(=O)N([C@H](C)CO)C[C@@H]1C | 0
O=C(NCc1ccccc1F)[C@H]1N[C@H]2c3ccc(-c4ccccc4F)c(=O)n3C[C@H]2[C@@H]1CO | -5
COc1cccc(-c2ccc([C@@H]3[C@@H](CO)N(C(=O)C4CC4)C34CN(C(C)=O)C4)cc2)c1 | -7
Cc1cccc(-c2ccc([C@@H]3[C@H](CO)N4C(=O)CN(C(=O)c5cnccn5)C[C@@H]34)cc2)c1 | 9
CO[C@H]1CN(C)C(=O)c2cc(NC(=O)c3cc(C)on3)ccc2OC[C@@H](C)N(C)C[C@@H]1C | 4
SMILES | DUX4 txn inh
CO[C@H]1CN(C)C(=O)c2ccc(NC(=O)Nc3ccccc3F)cc2OC[C@@H](C)N(C(C)=O)C[C@H]1C | -5
CCCC(=O)N1CC2(C1)CN(Cc1ccc(Cl)cc1)[C@H](CO)c1[nH]c3cc(OC)ccc3c12 | -80*
C[C@H]1CN([C@@H](C)CO)C(=O)CCCn2nncc2CO[C@@H]1CN(C)Cc1ccc(C(F)(F)F)cc1 | -4
COc1ccc(NC(=O)Nc2ccc3c(c2)[C@@H]2C[C@@H](CC(=O)N[C@@H](C)c4ccccc4)O[C@H](CO)[C@@H]2O3)cc1 | 4
COCC(=O)N1CC2(CN(C(C)=O)C2)c2c([nH]c3cc(OC)ccc23)[C@@H]1CO | 1
Cc1ccc(S(=O)(=O)N2C[C@@H]3N[C@H](C2)C3c2ccc(-c3cccc(C#N)c3)cc2)cc1 (stereo partly drawn) | -43*!
COc1ccc(C#Cc2ccc([C@@H]3[C@H]4CN(Cc5ccncc5)CCCCN4[C@H]3CO)cc2)cc1 | -36*
COc1ccc(CN2CC3(CCN(C(=O)c4ccccc4)CC3)c3c([nH]c4cc(OC)ccc34)[C@@H]2CO)cc1 | -2
N#Cc1cccc(-c2ccc(C3[C@@H]4CN(S(=O)(=O)c5ccccc5)C[C@H]3N4)cc2)c1 (stereo partly drawn) | -41*!
COc1ccccc1NC(=O)N1C[C@@H](O)COC[C@H]2O[C@H](CC(=O)NCc3ccccc3)CC[C@@H]21 | 5
OC[C@H]1[C@H](c2ccc(C#Cc3ccccc3F)cc2)[C@@H]2CN(CC3CCOCC3)CCCCN12 | -13*
COc1cccc(-c2ccc(C3[C@@H]4CN(C(=O)C5CCOCC5)C[C@H]3N4)cc2)c1 (stereo partly drawn) | 13
COc1ccccc1CNC(=O)C[C@H]1C[C@H]2c3cc(NC(=O)CN(C)C)ccc3O[C@H]2[C@H](CO)O1 | 2
CN1CCCCN2[C@@H](CO)[C@H](c3ccc(C#Cc4ccccc4F)cc3)[C@@H]2C1 | 2
COc1ccc2c3c(n(C)c2c1)[C@@H](CO)N(C(=O)c1ccc(F)cc1)CC31CN(C(C)=O)C1 | 17
CC(=O)N1[C@H](C(=O)NCc2ccccc2Cl)[C@@H](CO)[C@@H]2Cn3c(ccc(-c4ccncc4)c3=O)[C@@H]21 | 0
Cc1cccc(-c2ccc([C@H]3[C@H](CO)N4C(=O)CN(C(=O)c5cnccn5)C[C@@H]34)cc2)c1 | 6
COCC#Cc1ccc([C@@H]2[C@@H](CO)N3CCCCN(Cc4cccnc4)C[C@H]23)cc1 | 9
CN(C)CC#Cc1ccc([C@@H]2[C@@H](CO)N3C(=O)CN(C(=O)c4ccc(F)cc4)C[C@@H]23)cc1 | 4
Cc1cccc(-c2ccc([C@@H]3[C@H]4CN(CCC(F)(F)F)CCCCN4[C@H]3CO)cc2)c1 | -31*
CC(C)C#Cc1ccc([C@@H]2[C@@H](CO)N3CCCCN(C(=O)c4ccc(F)cc4)C[C@H]23)cc1 | 0
COc1ccc(S(=O)(=O)N2[C@@H]3CNC[C@H]2C3c2ccc(-c3ccccc3OC)cc2)cc1 (stereo partly drawn) | 12
Cc1noc(C)c1S(=O)(=O)N(C)C[C@@H]1OCCCC[C@@H](C)Oc2ccc(NS(=O)(=O)c3cccs3)cc2C(=O)N([C@H](C)CO)C[C@H]1C | 1
C[C@@H]1CN([C@@H](C)CO)C(=O)CCCn2nncc2CO[C@@H]1CN(C)Cc1ccc(O)cc1 | 1
COc1ccc2c3c(n(C)c2c1)[C@H](CO)N(C(=O)Nc1ccc(F)cc1)CC31CN(C(=O)NC(C)C)C1 | 7
SMILES | DUX4 txn inh
COc1ccc(C[C@H]2CCn3cc(nn3)COCCCNC2=O)cc1 | -5
CS(=O)(=O)Nc1ccc2c(c1)[C@@H]1C[C@@H](CC(=O)NCC(F)(F)F)O[C@H](CO)[C@@H]1O2 | 13
OC[C@H]1[C@H](c2ccc(C#Cc3ccccc3F)cc2)[C@@H]2CN(Cc3cncnc3)CCCCN12 | 1
C[C@@H]1CN([C@H](C)CO)C(=O)c2c(c3ccccc3n2C)-c2ccccc2CO[C@H]1CN(C)Cc1ccccc1C(F)(F)F | -49*
COCC#Cc1ccc([C@@H]2[C@@H](CO)N3CCCCN(C(=O)Nc4cc(F)ccc4F)C[C@@H]23)cc1 | -1
O=C(Cc1cccnc1)N1CC2(C1)[C@@H](c1ccccc1)[C@@H](CO)N2C(=O)C1CC1 | 9
